In PubChem BioAssay AID493034 (The Scripps Research Institute Molecular Screening Center, 2011):
Out of some 2,400 compounds screened, about 2,200 (92%) were called active. So high a share suggests a set chosen from earlier hits. Some of the results follow. Unmarked numbers belong to inactive results.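 Rule for the calls: active = mean inhibition over triplicate runs exceeds the cutoff derived for the earlier primary screen (cut at about 25% in these data); inactive = the rest.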

Molecular target: Platelet-activating factor acetylhydrolase IB subunit alpha2 (Homo sapiens) (UniProt P68402)
Sequence (P68402 whole entry, looked up): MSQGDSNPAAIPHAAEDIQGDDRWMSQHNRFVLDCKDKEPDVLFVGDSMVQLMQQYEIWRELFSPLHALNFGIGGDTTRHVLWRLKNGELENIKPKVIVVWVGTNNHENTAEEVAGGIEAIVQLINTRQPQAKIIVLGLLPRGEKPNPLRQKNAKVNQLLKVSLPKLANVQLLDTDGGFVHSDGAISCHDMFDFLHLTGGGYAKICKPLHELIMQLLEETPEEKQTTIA
Assay: PAFAH1B2 inhibitors, confirmation, biochemical, fluorescence polarization, FP-rhodamine probe, triplicate (AID 493034);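 note: 0% = enzyme with DMSO and 100% = wells lacking PAFAH1B2 protein; inhibitors lower polarization by leaving the probe unbound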
Settings: recombinant PAFAH1B2, FP-rhodamine probe fluorescence polarization; at 3.39 µM; active compounds read high

Row | SMILES | inhibition
1 | COc1cc(/C=C2\SC(=S)N(CC(=O)O)C2=O)ccc1OS(=O)(=O)c1ccc(C)cc1 | 38.1% (active)
2 | CCN(CC)S(=O)(=O)c1ccc(C(=O)NNC(=O)C2CCN(S(=O)(=O)c3ccc(Cl)cc3)CC2)cc1 | 37.9% (active)
3 | CCCCOc1ccc(S(=O)(=O)NC(=O)NCc2ccc(OCCC)cc2)cc1 | 32.1% (active)
4 | Cc1ccc(S(=O)(=O)N2[C@@H](c3ccc(Cl)cc3)C(C(=O)O)=C[C@H]2C(C)(C)C)cc1 | 21%
5 | CCc1ccc([C@@H]2CC=C(C(=O)O)[C@H](c3ccc(C(C)(C)C)cc3)N2S(=O)(=O)c2ccc(C)cc2)cc1 | 97.5% (active)
6 | CCC[C@@H]1CCCO[C@@](C(=O)NCc2ccccn2)(C(F)(F)F)C1 | 20%
7 | COc1ccc(NC(=O)O/N=C/c2ccc(Br)cc2)cc1 | 7.26%
8 | O=c1[nH]c2cc(Cl)ccc2c(O)c1-c1cccc(Oc2ccccc2)c1 | 27.1% (active)
9 | O=C(O)CN1C(=O)C2C3CC(C2C1=O)C1C(c2ccc(F)cc2)c2sc(=O)[nH]c2SC31 (centres undefined) | 54.6% (active)
10 | O=C(OCCc1ccccc1)c1cc(O)c(O)c(O)c1 | 34.3% (active)
11 | O=C1N[C@@H](Cc2c[nH]c3ccccc23)COC(=O)[C@@H](Cc2ccc(F)cc2)CC/C=C/C[C@@H]1CC(=O)N(CCO)Cc1ccccc1 | 21.5%
12 | O=C(NCCc1ccc(Cl)cc1)c1ccc(=O)[nH]c1 | 19.5%
13 | CCc1ccc(S(=O)(=O)NCCc2csc(-c3ccccc3)n2)s1 | 22.1%
14 | CC(C)(C)NC(=O)C(=O)NNC(=O)COc1ccc(Br)cc1 | 23.5%
15 | Cn1nc(C(=O)NCCc2ccc(Cl)cc2)c2c1-c1ccccc1S(=O)(=O)C2 | 23.3%
16 | S=c1[nH]nc(CSCCOc2ccc(Cl)cc2Cl)o1 | 23.3%
17 | Cc1ccccc1C(=O)c1cccn1CC(=O)NCc1ccc(Cl)cc1 | 23.1%
18 | O=C(CNS(=O)(=O)c1ccccc1)NCC(=O)OCc1ccc(Br)cc1 | 23.9%
19 | CS(=O)(=O)C1=NSC2=NC(=O)/C(=C\c3cccn3-c3ccc(Cl)cc3)C(=N)N21 | 55.9% (active)
20 | CC(C)(C)OC(=O)[C@H]1[C@H](c2ccc([N+](=O)[O-])cc2)C2(C(=O)c3ccccc3C2=O)C2c3ccccc3C=NN21 (some centres undefined) | 73.7% (active)
21 | NC(=S)N=Nc1c(O)n(CCCl)c2ccc(Br)cc12 | 30.4% (active)
22 | O=C(O)CN1C(=O)C2C3CC(C2C1=O)C1C(c2ccccc2)c2sc(=O)[nH]c2SC31 (centres undefined) | 59.3% (active)

Row | SMILES | inhibition
23 | O=C(COc1ccc2c(-c3ccccc3)cc(=O)oc2c1)N[C@@H](Cc1c[nH]c2ccc(O)cc12)C(=O)O | 55.4% (active)
24 | Cc1ccc(S(=O)(=O)N2[C@@H](c3ccc(C(C)(C)C)cc3)C(C(=O)O)=CC[C@H]2c2ccc(Cl)c(Cl)c2)cc1 | 58.5% (active)
25 | COC(=O)CSc1nnc(SCc2ccc(Cl)cc2)s1 | 20.6%
26 | Nc1nc(-c2ccc(F)cc2)cs1 | 55.6% (active)
27 | S=c1[nH]nc(-c2ccc(Cl)cc2)n1Cc1ccccc1 | 32% (active)
28 | CC1CCN(S(=O)(=O)c2ccc(NC(=O)CN3CCOCC3)cc2)CC1 | 20.2%
29 | COc1ccc(CCN(C)Cc2c(O)ccc3cc(Br)ccc23)cc1OC | 14.9%
30 | CC1CCN(S(=O)(=O)c2ccc(NC(=O)CN3CCCCCC3)cc2)CC1 | 20.4%
31 | N=c1c[n+](-c2ccc(Cl)cc2)[n-]o1 | 18.1%
32 | CCCCn1c(N)c(N(CC(C)C)C(=O)CN2C(=O)NC3(CCC(C(C)(C)CC)CC3)C2=O)c(=O)[nH]c1=O (centres undefined) | 16.4%
33 | CC1CCN(S(=O)(=O)c2ccc(NC(=O)[C@@H]3CCCC[C@@H]3C(=O)O)cc2)CC1 | 39.3% (active)
34 | O=C(/C=C/c1ccc(F)cc1)NC(=S)NNC(=O)[C@H]1C[C@@H]1c1ccccc1 | 47.2% (active)
35 | Cc1ccc(SCc2[nH]nc3c2C2(CCSCC2)C(C#N)=C(N)O3)cc1 | 32.9% (active)
36 | Cc1ccc([N+](=O)[O-])c(-c2n[nH]c(=S)n2-c2cccc(Cl)c2)c1 | 24%
37 | O=C(/C=C/c1ccccc1)CC(O)(c1ccccc1)C(F)(F)F (centres undefined) | 38.1% (active)
38 | Cc1ccc(Sc2ccc(/C=C3/C(=O)NN(c4ccccc4)C3=O)o2)cc1 | 73.8% (active)
39 | S=C(NCCc1ccc(Cl)cc1)NC1CC1 | 40.9% (active)
40 | N#Cc1c(-c2ccccc2)nc(SCC(=O)N(c2ccccc2)c2ccccc2)[nH]c1=O | 38.8% (active)
41 | Cc1ccc(S(=O)(=O)Nc2ccc(S(=O)(=O)NCC3CCCO3)cc2)cc1 (centres undefined) | 23.3%
42 | CCN(c1ccccc1)S(=O)(=O)c1cc(C(=O)O)ccc1C | 45.1% (active)
43 | CC(Nc1ccc(Cl)cc1)c1cc(Cl)ccc1O (centres undefined) | 42.3% (active)
44 | O=C(O)c1ccc(N=Nc2c(O)[nH]c3ccc(Br)cc23)cc1 | 25.6% (active)

Row | SMILES | inhibition
45 | O=C1NCCOC(=O)[C@H](Cc2ccc(F)cc2)C/C=C\C[C@H]1CC(=O)N(CCO)Cc1ccccc1 | 14.8%
46 | O=C(O)c1cccc(COc2ccc3c(c2)CCC3)c1 | 40% (active)
47 | COc1cc(/C=N/N(C)S(=O)(=O)c2ccc(C)cc2)cc([N+](=O)[O-])c1O | 30.5% (active)
48 | O=C1N[C@@H](Cc2ccccc2)COC(=O)[C@@H](Cc2ccc(F)cc2)C/C=C\C[C@@H]1CC(=O)N(CCO)Cc1ccccc1 | 37.2% (active)
49 | COc1cc(/C=N/NS(=O)(=O)c2ccc(C(C)(C)C)cc2)cc([N+](=O)[O-])c1O | 14.5%
50 | CC(CCc1ccccc1)NC(=O)COC(=O)C12CC3CC(CC(Br)(C3)C1)C2 (centres undefined) | 38.2% (active)
51 | CCCn1cnc2cc(NCc3ccc(Br)cc3)ccc21 | 33.7% (active)
52 | CC(C)CCNC(=O)Cc1c(C(=O)O)[nH]c2ccc(Cl)cc12 | 43.9% (active)
53 | S=c1[nH]nc(Cc2ccc(Br)cc2)n1/N=C/c1ccc(Cl)cc1 | 20%
54 | Oc1cc2c(cc1O)CN(C(=S)NCCc1ccc(Cl)cc1)CCC2 | 55.2% (active)
55 | N#Cc1c(N)[nH]c2ccc(Sc3ccccc3)cc12 | 33.8% (active)
56 | Clc1ccc(COc2cccc(CNCc3ccncc3)c2)cc1 | 19.2%
57 | O=C1C(=O)N2C(=C1C(=O)N1CCCCCC1)c1ccccc1CC21CCCC1 | 32.8% (active)
58 | COc1ccccc1NC(=O)COC(=O)C12CC3CC(CC(Br)(C3)C1)C2 | 26.2% (active)
59 | CC(C)c1ccc(-c2nc(N3CCOCC3)[nH]c(=O)c2C#N)cc1 | 23.2%
60 | CCCCCCCCCCCCCC(=O)O | 22.4%
61 | CC(Sc1ccc(Br)cc1)C(N)=O (centres undefined) | 27.6% (active)
62 | Cc1ccc(S(=O)(=O)/N=C2\SC(CC(=O)Nc3ccc(F)cc3)C(=O)N2c2ccccc2)cc1 (centres undefined) | 23.5%
63 | CN1CCN(S(=O)(=O)c2ccc(Sc3nnc(-c4cccs4)n3-c3ccccc3)nc2)CC1 | 21.5%
64 | CC1CCN(S(=O)(=O)c2ccc(N/N=C(/C#N)C(N)=O)cc2)CC1 | 27.9% (active)
